In ChEMBL document CHEMBL1201862, “PubChem BioAssay data set” (2004):
In all, about 400,000 compounds went through this assay and about 2,100 (0.53%) were called active. About 14% were inconclusive and are not listed. The rule behind the calls is not given here. This excerpt belongs to a sample that is enriched for actives.

What follows are molecules tested against Ataxin-2 (Homo sapiens) (UniProt Q99700) (assay: qHTS for Inhibitors of ATXN expression.).
Type: functional

Ataxin-2 (Homo sapiens), sequence (Q99700 whole entry): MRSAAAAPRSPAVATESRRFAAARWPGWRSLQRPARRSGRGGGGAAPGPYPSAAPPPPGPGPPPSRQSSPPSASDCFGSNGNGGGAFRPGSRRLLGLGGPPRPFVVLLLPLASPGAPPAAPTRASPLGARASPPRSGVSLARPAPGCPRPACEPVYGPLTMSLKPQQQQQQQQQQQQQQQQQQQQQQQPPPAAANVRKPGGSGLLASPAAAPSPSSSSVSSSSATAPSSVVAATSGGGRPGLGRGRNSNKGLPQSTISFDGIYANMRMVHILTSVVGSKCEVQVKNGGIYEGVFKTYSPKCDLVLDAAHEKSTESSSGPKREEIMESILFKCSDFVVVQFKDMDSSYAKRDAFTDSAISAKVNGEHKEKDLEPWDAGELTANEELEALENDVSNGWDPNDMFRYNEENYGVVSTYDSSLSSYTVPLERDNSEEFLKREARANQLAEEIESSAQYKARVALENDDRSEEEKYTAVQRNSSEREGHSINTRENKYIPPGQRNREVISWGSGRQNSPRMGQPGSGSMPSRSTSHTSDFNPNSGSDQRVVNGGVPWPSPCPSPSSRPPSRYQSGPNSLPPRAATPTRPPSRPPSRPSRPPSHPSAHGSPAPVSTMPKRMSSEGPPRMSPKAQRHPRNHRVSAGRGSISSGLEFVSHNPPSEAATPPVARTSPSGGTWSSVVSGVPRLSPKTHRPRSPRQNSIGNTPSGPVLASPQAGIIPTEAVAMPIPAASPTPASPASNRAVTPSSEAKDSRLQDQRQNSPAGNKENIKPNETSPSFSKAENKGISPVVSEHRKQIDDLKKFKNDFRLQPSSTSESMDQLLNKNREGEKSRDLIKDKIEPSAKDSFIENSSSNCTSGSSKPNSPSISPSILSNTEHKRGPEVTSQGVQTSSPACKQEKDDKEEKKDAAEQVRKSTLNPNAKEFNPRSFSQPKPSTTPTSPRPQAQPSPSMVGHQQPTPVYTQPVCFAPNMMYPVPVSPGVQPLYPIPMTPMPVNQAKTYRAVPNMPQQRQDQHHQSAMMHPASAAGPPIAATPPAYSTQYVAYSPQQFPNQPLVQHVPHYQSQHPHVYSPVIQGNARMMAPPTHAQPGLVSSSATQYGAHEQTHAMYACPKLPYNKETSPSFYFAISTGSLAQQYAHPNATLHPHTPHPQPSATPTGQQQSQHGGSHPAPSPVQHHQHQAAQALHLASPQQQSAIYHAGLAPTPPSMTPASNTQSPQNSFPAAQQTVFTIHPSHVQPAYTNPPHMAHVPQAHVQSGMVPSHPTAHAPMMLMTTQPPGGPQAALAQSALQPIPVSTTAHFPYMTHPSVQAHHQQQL

| SMILES | Potency |
| --- | --- |
| CCOC(=O)c1c(NC(=O)c2ccc(S(=O)(=O)N3CCC(C)CC3)cc2)sc2c1CCN(C(C)C)C2 | inactive |
| O=c1oc2cc(O)ccc2cc1-c1ccc(F)cc1 | inactive |
| O=C(CSc1ccc(F)cc1)Nc1ccccc1Br | inactive |
| COc1ccc(C2C=C(c3ccccc3)Nc3nc(NC(=O)c4ccc(C)cc4)nn32)cc1 (stereo not drawn) | inactive |
| CCOC(=O)c1cc2c(=O)n3ccccc3nc2n(CC(C)C)/c1=N\C(=O)COc1ccc(Cl)cc1 | inactive |
| CC(C)Cn1c(N)c(C(=O)COC(=O)c2cccnc2Cl)c(=O)n(C)c1=O | inactive |
| CC(=O)Nc1ccc(C2CC(c3ccc(Cl)cc3)=NN2c2ccccc2)cc1 (stereo not drawn) | inactive |
| CCN1C(=O)c2cccc3c(S(=O)(=O)N4CCNCC4)ccc1c23 | inactive |
| CC(=O)NC(CC(C)C)C(=O)NC(Cc1ccccc1)C(=O)CCl (stereo not drawn) | 18.9 µM (active) |
| Cc1cc(O)c(C(C)C)cc1C1(c2cc(C(C)C)c(O)cc2C)OC(=O)c2ccccc21 | 31.6 µM (active) |
| COc1ccc(OC)c(C2c3c(-c4ccc(Br)cc4)n[nH]c3C(=O)N2c2ccc(Cl)cc2)c1 (stereo not drawn) | 39.8 µM (active) |
| O=C1C=CC(=O)N1c1ccc(N2CCCCC2)cc1 | 39.8 µM (active) |
| Brc1cc(Br)c2nc(-c3ccc(N4CCOCC4)cc3)ccc2c1 | inactive |
| CCOCCCn1c(=N)c(C(=O)NCC2CCCO2)cc2c(=O)n3cccc(C)c3nc21 (stereo not drawn) | inactive |
| CC(=O)Nc1cc2ccc(OC(C)=O)cc2oc1=O | inactive |
| O=C(NCC(=O)N1CCC2(CC1)NCCc1[nH]cnc12)c1cccc(Cl)c1 | inactive |
| CCOC(=O)C1(C)C=C(Nc2ccc(NC(C)=O)cc2)C(=O)N1c1ccc(NC(C)=O)cc1 (stereo not drawn) | inactive |
| CCc1ccc(C2c3c(-c4ccccc4O)n[nH]c3C(=O)N2Cc2cccnc2)cc1 (stereo not drawn) | 22.4 µM (active) |
| O=c1c2ccccc2n(CC(O)CN2CCCCC2)c2ccccc12 (stereo not drawn) | inactive |
| COc1ccc(C(=O)Cn2c(C(C)=O)nc3ccccc32)cc1 | 33.6 µM (active) |
| COc1cc(OC)c(C(=O)OC(C)C(=O)Nc2cc(C(F)(F)F)ccc2Cl)cc1OC (stereo not drawn) | inactive |
| Cc1ccc(C(=O)Nc2ccc(S(=O)(=O)Nc3ncccn3)cc2)cc1[N+](=O)[O-] | inactive |
| COc1ccc(COC(=O)C2CC(=O)N(Cc3ccccc3)C2)cc1 (stereo not drawn) | inactive |
| Cc1ccc(C(=O)N/N=C/c2ccc(-c3ccc(Br)cc3[N+](=O)[O-])o2)o1 | inactive |
| COc1ccccc1[C@H]1C(c2ccccc2)=NN(c2ccccc2)[C@@H]1CO | inactive |

| SMILES | Potency |
| --- | --- |
| CSC1=NCCN1S(=O)(=O)c1ccc(C)cc1 | inactive |
| Cc1c(CCC(=O)O)c(=O)oc2c(C)c3occ(-c4ccc(Cl)cc4)c3cc12 | inactive |
| Cc1cccc2c(SCC(N)=O)nc(-c3ccccc3)nc12 | inactive |
| Cc1cc(-c2nc(-c3ccncc3)no2)ccc1[N+](=O)[O-] | inactive |
| COc1ccc(Br)cc1CN1CCN(c2ncccn2)CC1 | inactive |
| CC(N=C(S)N1CCOCC1)c1ccccc1 (stereo not drawn) | inactive |
| COc1ccc(-c2nc(CN3CCC(C(=O)NC4CCCc5ccccc54)CC3)c(C)o2)cc1OC (stereo not drawn) | inactive |
| O=C1OCCN1C(=O)[C@H]1[C@H](c2ccccc2)C(c2cccc(Cl)c2)=NN1c1ccc(Br)cc1 | inactive |
| CCNc1ccc2c(Cl)cc(=O)oc2c1 | inactive |
| O=C(NCCCN1CCOCC1)/C(=C/c1cccnc1)NC(=O)c1ccccc1 | inactive |
| CCCCCCN1C[C@H](n2cc(COC(=O)c3ccccc3)nn2)[C@@H](O)C[C@@H]1c1ccc(Cl)cc1 | 31.6 µM (active) |
| Oc1ncc(I)cc1I | inactive |
| OC(CN1CCOCC1)(c1ccccc1)c1ccccn1 (stereo not drawn) | inactive |
| Cc1[nH]n(-c2nc(-c3ccc(Cl)cc3)cs2)c(=O)c1N=Nc1ccc(O)cc1 | 26.7 µM (active) |
| CC(C)CC(=O)/C=C/n1c(=S)oc2ccccc21 | 31.6 µM (active) |
| NC[C@H](Cc1ccccc1)NCCc1cc(C(F)(F)F)cc(C(F)(F)F)c1 | 39.8 µM (active) |
| O=C(N/N=C1/C(=O)c2cccc3cccc1c23)c1ccc(Cl)cc1 | 35.5 µM (active) |
| COc1cccc(-c2c(C#N)c(O)nc3c2-c2ccc(OC)cc2CC3)c1 | inactive |
| CCc1cnc2c(c1SC(C(C)=O)C(=O)N(C)C)c(=O)n(C)c(=O)n2C (stereo not drawn) | 39.8 µM (active) |
| CCn1c(O)c(N=NC(S)=NCC2CCCO2)c2ccccc21 (stereo not drawn) | 8.91 µM (active) |
| CCOc1ncccc1C(=O)Nc1nc(C(C)(C)C)cs1 | 39.8 µM (active) |
| O=C(Nc1nc2n(n1)C(c1ccccc1)C=C(c1ccc(Cl)cc1)N2)c1ccco1 (stereo not drawn) | inactive |
| Cc1ccc(C)c(NC(=O)c2cc3ccccc3o2)c1 | inactive |
| CSc1nc(Nc2ccc(F)cc2)cc(-c2ccccc2)n1 | 22.4 µM (active) |
| CCOC(=O)c1c(NC(=O)c2ccc(S(=O)(=O)N3CCC(C)CC3)cc2)sc2c1CCN(CC)C2 | inactive |

| SMILES | Potency |
| --- | --- |
| c1ccc(C2=NN=C(c3ccncc3)c3ccc4ccccc4c3N2)cc1 | inactive |
| Cc1ccc(S(=O)(=O)N2CCCN(C(=O)c3ccc(-n4cccn4)cc3)CC2)cc1 | inactive |
| COc1ccc(C2CC(c3cccs3)=NN2c2ccc(F)cc2)cc1OC (stereo not drawn) | inactive |
| CNC(=O)COC(=O)/C=C/c1nc2ccccc2s1 | inactive |
| Cc1nn(-c2ccccc2)c(C)c1/C=N/NC(=O)CSc1nc2ccccc2c(=O)n1-c1ccc(Br)cc1 | 12.6 µM (active) |
| CCCC/N=C1\C(=O)N(C)c2cccc3c(O)c4ccccc4c1c23 | inactive |
| N#Cc1ccccc1Cn1cc(/C=C/[N+](=O)[O-])c2ccccc21 | 29.9 µM (active) |
| C=CCN1C(=O)/C(=C/c2ccc(OC)cc2)S/C1=N/c1nccs1 | inactive |
| Cc1cccc(OCC2Cn3c(nc4c3c(=O)[nH]c(=O)n4C)O2)c1 (stereo not drawn) | inactive |
| Cc1n[nH]c(-c2cccnc2)c1N=NN(C)C | 23.8 µM (active) |
| CCc1ccc(C2=CC(c3cc(Br)ccc3F)n3ncnc3N2)cc1 (stereo not drawn) | inactive |
| CCC(=O)Nc1ccc(NC(=O)CSc2nnnn2Cc2ccccc2)cc1C | inactive |
| COc1cccc(Nc2nc(C(N)C3CCCCC3)cs2)n1 (stereo not drawn) | 39.8 µM (active) |
| CC1(C)CC(=O)C2=C(C1)c1c(ccc3ccccc13)NC2c1ccc(C(=O)O)cc1 (stereo not drawn) | inactive |
| CN(C)c1ccc(/C=N/NC(=O)c2ccc(Cn3cc(Br)cn3)o2)cc1 | inactive |
| O=C(NCc1ccccc1)C(=O)NCC1OCCN1S(=O)(=O)c1ccc2c(c1)OCCO2 (stereo not drawn) | inactive |
| Cc1c(S(=O)(=O)N2CCN(c3cccc(C(F)(F)F)c3)CC2)c(=O)n(C)c(=O)n1C | inactive |
| CC(=O)c1cc2c(s1)-c1cc(F)ccc1OC2 | inactive |
| COC(=O)c1ccc(NS(=O)(=O)c2ccc3c(c2)n(C)c(=O)n3C)cc1 | inactive |
| CC(C)(C)c1cc2ncnc(N3CCCCC3)c2s1 | inactive |
| COc1ccccc1C=CC(=O)C=Cc1ccccc1OC | 16.8 µM (active) |
| C/C(=N\NC(=O)c1ccc(CN2CCOCC2)cc1)c1ccc([N+](=O)[O-])cc1 | inactive |
| COc1cc(Cl)cc(/C=N\NC(=O)c2ccc3c(c2)OCO3)c1O | inactive |
